High-throughput results: PubChem BioAssay, National Center for Advancing Translational Sciences (NCATS)
Only some compounds are listed: those with a hit (about 5.7% of all), similar ones and a draw of the others.
HepG2 viability: counter-screen for TGF-b inhibitors: cytotoxicity in HepG2 cells | HepG2 CAGA-GFP viability, ATP luminescence, 18 h | Potency, µM (highest dose often 46.1 µM), hits mostly cytotoxic | 410,000 tested, 0.76% active | AID 588856
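HepG2 CAGA-GFP cells (1000/well, DMEM with 1% FBS) received compound, then TGF-beta at 500 pg/mL final, and were incubated 18 hours at 37 degrees C. Viability was read by CellTiter-Glo luminescence. Media-only wells were set as complete cell-killing and DMSO as no toxicity.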
TGFb inhibitor: TGF-b pathway inhibition; Potency, µM (top dose mostly 46.1 µM), usual class: inhibitors; AID 588855; HepG2 CAGA-GFP TGF-b/SMAD3 reporter, GFP fluorescence, 18 h; TGF-beta stimulated, 500 pg/mL final; 410,000 tested, 1.2% active; further: nearly all actives have a fitted effect of over 65% in size
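HEPG2 CAGA-GFP, 1000 cells/well; 2 h settle, 37 C; cpd via pin tool; TGF-b 500 pg/mL final; 18 h, 37 C; GFP imaging ex488/em500-530; %Activity normalised to -TGF-b and +DMSO controls; CRC fit, curve class.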
ATXN viability: viability counter-screen for ATXN expression inhibitors; S2 cells (HEK-293 line with an ATXN2-luciferase reporter) viability, CellTiter-Fluor protease fluorescence, 24 h; Potency, µM (highest dose often 56.7 µM), usual class: cytotoxic; 400,000 tested, 0.49% active; further: nearly all actives have a fitted effect of over 40% in size
ATXN2 expr inh: ATXN2 expression inhibition; HEK-293 ATXN2-luciferase reporter, luminescence, 24 h; Potency, µM (doses to about 57 µM), hits mostly inhibitors; 360,000 tested, 0.72% active; AID 1745845; further: nearly all actives have a fitted effect of over 55% in size
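ATXN2-luciferase reporter cells (luciferase flanked by upstream and downstream ATXN2 gene portions) were treated 24 h at 37 °C with compounds at up to 57 uM. SteadyGlo luminescence gave expression; GF-AFC fluorescence gave viability.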
IL1B secr inh: blocks inflammasome-driven IL-1 beta release; THP-1 LPS/ATP IL-1B secretion, AlphaLISA, 16 h; stronger effect = lower value; activity change, % at 57.5 µM; 360,000 tested, 4.7% active; AID 743279; in the data active means activity change below about -50%; inconclusive means mostly about -30% to -49%
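THP-1 cells pretreated 1 hr with compounds (up to 57.5 uM final), then stimulated with LPS (250 ng/mL final) plus ATP (1.25 mM final); secreted IL-1B measured by AlphaLISA after 16 hr, decreased signal indicating inhibition.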
A number is an active result; 0 = inactive; ? = inconclusive; - = no result given; ! = not active in a repeat. Unless noted, the call rests on the fitted dose curve; in most records, active means well fitted curve in the direction sought with a large enough effect; inconclusive means small, poorly fitted or top-dose-only effect, or another doubt; inactive means no such curve, though single readings can be large; an effect the other way counts as inactive or inconclusive.

SMILES	HepG2 viability	TGFb inhibitor	ATXN viability	ATXN2 expr inh	IL1B secr inh
CN(Cc1ccccc1)C(=O)c1nc[nH]c1C(=O)N1CCN(c2ccccc2)CC1	0	0	0	0	0
COc1ccc(-n2nc3cc(C)c(NC(=O)c4ccc(-c5ccc(Br)cc5)o4)cc3n2)cc1	0	0	0	0	-
Cc1nc(Nc2nc(-c3ccccc3)cc(=O)[nH]2)nc2ccccc12	0	?	?	0	-65
O=C(c1ccc2c(Cl)c3c(nc2c1)CCCC3)N1CCC(N2CCCCC2)CC1	0	?	?	0	-69
COc1cc(=O)n2c(c1C(=O)N(C)Cc1nonc1C)CCN(Cc1ccccc1F)CC2	-	-	0	-	-
Cn1c(/C(C#N)=C/c2ccc(C(F)(F)F)cc2)nc2ccccc21	0	-	-	-	-
O=C(CCN1C(=O)/C(=C/c2ccccc2F)SC1=S)N[C@@H](CO)Cc1ccccc1	0	?	?	?	-99
COC(=O)[C@@H]1C[C@@H](NC(=O)c2cnsn2)CN1Cc1ccc(Cl)cc1	-	-	0	-	-
CCn1c(SCC(N)=O)nc2cc(S(=O)(=O)N3CCOCC3)ccc21	0	0	0	0	0
CN(C)CCC(Oc1ccccc1OCc1ccccc1)c1ccccc1 (centres undefined)	0	0	0	?	-90.1
CC(CCc1ccccc1)NC(=O)c1ccccc1 (centres undefined)	0	?	0	0	0
O=C(c1ccc(NS(=O)(=O)/C=C/c2ccccc2)cc1)N1CCCCC1	0	0	0	0	-76
COc1ccc(CNC(=O)c2ccc3c(c2)N=C(C)c2c(C)ccc(C)c2S3)cc1	0	?	?	0	-
O=C(O)CCc1cccc2ccccc12	0	0	-	-	-
Cc1cccc(Nc2nc(N)c([N+](=O)[O-])c(N3CC(C)OC(C)C3)n2)c1 (centres undefined)	0	0	?	0	?
O=C(c1sccc1Cl)N1CCN(Cc2ccc3c(c2)OCO3)CC1	0	?	0	0	-81
COc1cc(NC(=O)c2ccccc2)ccc1NC(=O)c1cc2ccccc2o1	0	?	?	?	0
Cc1cccc2c(=O)[nH]c3c(-c4nc(-c5ccc(Cl)cc5)cs4)c(O)cn3c12	0	0	-	-	-
Cc1ccc(-n2nc(C(=O)Nc3cccc(C#N)c3)c3c4ccccc4n(C)c3c2=O)cc1	0	0	0	0	-
O=C(Nc1ccc(SC(F)F)cc1)C12CCC(CC1)C2	0	0	0	0	?
CSc1nnc(NC(=O)c2nc(S(=O)(=O)Cc3ccccc3)ncc2Cl)s1	0	?	-	?	-100
O=C(N=Nc1c(O)[nH]c2ccc(Br)cc12)c1cc(-c2cccs2)nc2ccccc12	0	0	10µM	11.2µM	0
Cc1ccc(C(=O)c2cn(Cc3cccc(Cl)c3)c3nc(C)ccc3c2=O)cc1	0	0	0	?	-
CCN(CC)C(=O)[C@H]1C[C@H](CC(=O)NCCC2=CCCCC2)C(=O)N2CCc3c([nH]c4ccc(Cl)cc34)[C@]12C	0	?	?	?	-54
CC(C)(c1ccccc1)c1ccc(OCC(O)CN2CCCC2)cc1 (centres undefined)	0	0	0	0	-67.2
SMILES	HepG2 viability	TGFb inhibitor	ATXN viability	ATXN2 expr inh	IL1B secr inh
O=C(N/C(=C/c1cccc(Br)c1)c1nc(=S)[nH][nH]1)c1ccccc1	0	?	?	0	-100
S=C(c1ccc(-c2ccccc2Cl)o1)N1CCOCC1	0	0	0	0	-91
CCS(=O)(=O)N1CCc2cc(C(=O)Nc3cccc(C)c3C)ccc21	0	0	0	0	-
S=C(Nc1cccc(Cl)c1Cl)NC1CCN(Cc2ccccc2)CC1	0	0	0	?	-81
O/N=C/c1cc(Br)ccc1OCc1ccccc1F	0	?	0	0	-62.7
O=C(NCCCN1CCc2ccccc2C1)Nc1ccc(Cl)cc1	0	0	0	0	-55
CC(C)Oc1ccc(/C=N/NC(=O)c2ccc(N(Cc3ccccc3)S(C)(=O)=O)cc2)cc1	0	0	0	0	0
Cc1ccc(-c2nc(CS(=O)CC(=O)NCCN3CCCCCC3)c(C)o2)cc1 (centres undefined)	0	13µM	-	-	0
S=c1nc[nH]c2nc[nH]c12	1.4µM!	0	?	?	0
